Results filed as inconclusive are left out. Calls of active or inactive are those of the source. Unless noted, the call rests on the fitted dose curve.
Key:
[1] = target: Cytochrome P450 1A2 (Homo sapiens) (UniProt P05177); assay: p450-cyp1a2 (AID 410)
Procedure, shortened: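 O-Demethylation of luciferin 6' methyl ether by human CYP1A2 is monitored as luciferase luminescence. Substrate sits at Km (100uM); enzyme is 20nM. Values are scaled to 57 uM furafylline as maximal inhibition.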

[2] = target: Glucocorticoid receptor (Homo sapiens) (UniProt P04150); assay: GR-EFC Redistribution (AID 451); settings: CHO-K1 GR-EFC translocation, beta-gal luminescence, 2 h; further: potency means the concentration at half of the fitted maximal effect
Procedure, shortened: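 CHO-K1 cells expressing nuclear EA and GR-ED fragments of b-gal; compounds titrated up to 46 uM final, 2 h at 37 C. GR nuclear translocation read as complemented b-gal luminescence after 1 h RT detection.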

[3] = target: 3',5'-cyclic-AMP phosphodiesterase 4B (Homo sapiens) (UniProt Q07343); assay: qHTS Assay for Inhibitors of PDE-IV (AID 607; active means well fitted activation curve with a large enough effect in the main read-out, with a control signal flat, not every such curve was filed as active)
Procedure, shortened: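 Cell-based read-out of cAMP via a modified cyclic nucleotide-gated channel and membrane potential dye (535/590 nm) in HEK293 cells expressing PDE4 endogenously. Compounds tested up to 22.9 uM final; 100 uM RO 20-1724 reference.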

[4] = target: Cytochrome P450 2C19 (Homo sapiens) (UniProt P33261); assay: qHTS Assay for Inhibitors and Substrates of Cytochrome P450 2C19 (AID 899; active means well fitted inhibition curve with a large enough effect; further: nearly all actives have a fitted effect of over 60% in size)
Procedure, shortened: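 Luminescent read-out of luciferin formed from Luciferin-H EGE (10uM, equal to KM). Enzyme 5nM in 50mM KPO4; compound added, 10 min at 37C, then NADPH regenerating system for 60 min at 37C. Full inhibition defined by 57uM ketoconazole.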

Measured: Potency

Sequence of Cytochrome P450 1A2 (Homo sapiens) (P05177 whole entry, looked up): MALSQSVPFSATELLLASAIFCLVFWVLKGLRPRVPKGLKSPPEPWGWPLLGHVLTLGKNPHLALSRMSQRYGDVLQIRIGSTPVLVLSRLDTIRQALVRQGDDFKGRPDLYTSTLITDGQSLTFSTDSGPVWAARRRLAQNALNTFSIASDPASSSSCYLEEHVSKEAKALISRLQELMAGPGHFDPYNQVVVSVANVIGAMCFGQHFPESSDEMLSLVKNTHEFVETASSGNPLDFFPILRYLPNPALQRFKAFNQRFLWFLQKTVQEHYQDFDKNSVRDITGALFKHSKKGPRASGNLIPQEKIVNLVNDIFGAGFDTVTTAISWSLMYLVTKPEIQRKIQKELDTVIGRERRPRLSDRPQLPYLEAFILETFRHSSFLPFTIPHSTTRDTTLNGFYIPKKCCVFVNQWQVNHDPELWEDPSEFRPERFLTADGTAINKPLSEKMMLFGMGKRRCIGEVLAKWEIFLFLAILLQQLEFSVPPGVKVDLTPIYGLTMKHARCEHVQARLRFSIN
Sequence of Cytochrome P450 2C19 (Homo sapiens) (P33261 whole entry, looked up): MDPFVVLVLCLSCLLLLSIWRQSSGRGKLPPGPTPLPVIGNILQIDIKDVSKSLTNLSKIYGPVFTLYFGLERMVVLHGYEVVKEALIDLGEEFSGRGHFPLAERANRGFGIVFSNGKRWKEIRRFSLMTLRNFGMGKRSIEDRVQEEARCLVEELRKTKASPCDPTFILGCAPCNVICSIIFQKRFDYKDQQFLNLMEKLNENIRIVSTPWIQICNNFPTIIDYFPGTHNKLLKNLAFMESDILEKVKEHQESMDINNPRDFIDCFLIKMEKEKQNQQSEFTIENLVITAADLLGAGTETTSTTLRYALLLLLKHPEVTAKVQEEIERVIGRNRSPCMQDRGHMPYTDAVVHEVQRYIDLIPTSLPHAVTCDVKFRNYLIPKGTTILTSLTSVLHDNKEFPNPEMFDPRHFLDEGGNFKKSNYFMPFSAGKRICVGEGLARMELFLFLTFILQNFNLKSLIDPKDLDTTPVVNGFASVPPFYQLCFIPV
Sequence of Glucocorticoid receptor (Homo sapiens) (P04150 whole entry, looked up, the tested form may be a part): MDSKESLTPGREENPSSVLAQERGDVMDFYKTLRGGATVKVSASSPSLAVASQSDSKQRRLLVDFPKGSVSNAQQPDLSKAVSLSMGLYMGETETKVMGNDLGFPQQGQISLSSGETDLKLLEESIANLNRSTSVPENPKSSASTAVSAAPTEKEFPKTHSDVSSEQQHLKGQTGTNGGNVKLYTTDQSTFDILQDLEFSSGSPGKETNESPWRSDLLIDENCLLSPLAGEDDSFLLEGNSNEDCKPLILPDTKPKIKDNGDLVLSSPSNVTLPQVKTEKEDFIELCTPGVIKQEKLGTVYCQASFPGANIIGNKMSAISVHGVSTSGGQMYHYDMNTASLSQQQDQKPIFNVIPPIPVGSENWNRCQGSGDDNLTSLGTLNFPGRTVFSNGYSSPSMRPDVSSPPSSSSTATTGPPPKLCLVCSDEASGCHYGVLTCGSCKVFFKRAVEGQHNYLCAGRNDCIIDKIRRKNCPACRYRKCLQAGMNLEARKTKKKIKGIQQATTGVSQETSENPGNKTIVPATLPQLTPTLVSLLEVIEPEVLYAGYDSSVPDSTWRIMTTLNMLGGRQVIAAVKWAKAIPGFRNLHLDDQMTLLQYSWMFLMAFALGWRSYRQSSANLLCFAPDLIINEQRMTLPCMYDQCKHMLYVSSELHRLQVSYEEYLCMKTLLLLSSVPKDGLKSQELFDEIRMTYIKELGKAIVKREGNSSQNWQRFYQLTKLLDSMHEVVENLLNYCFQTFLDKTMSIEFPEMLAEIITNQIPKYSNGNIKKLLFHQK
Sequence of 3',5'-cyclic-AMP phosphodiesterase 4B (Homo sapiens) (Q07343 whole entry, looked up): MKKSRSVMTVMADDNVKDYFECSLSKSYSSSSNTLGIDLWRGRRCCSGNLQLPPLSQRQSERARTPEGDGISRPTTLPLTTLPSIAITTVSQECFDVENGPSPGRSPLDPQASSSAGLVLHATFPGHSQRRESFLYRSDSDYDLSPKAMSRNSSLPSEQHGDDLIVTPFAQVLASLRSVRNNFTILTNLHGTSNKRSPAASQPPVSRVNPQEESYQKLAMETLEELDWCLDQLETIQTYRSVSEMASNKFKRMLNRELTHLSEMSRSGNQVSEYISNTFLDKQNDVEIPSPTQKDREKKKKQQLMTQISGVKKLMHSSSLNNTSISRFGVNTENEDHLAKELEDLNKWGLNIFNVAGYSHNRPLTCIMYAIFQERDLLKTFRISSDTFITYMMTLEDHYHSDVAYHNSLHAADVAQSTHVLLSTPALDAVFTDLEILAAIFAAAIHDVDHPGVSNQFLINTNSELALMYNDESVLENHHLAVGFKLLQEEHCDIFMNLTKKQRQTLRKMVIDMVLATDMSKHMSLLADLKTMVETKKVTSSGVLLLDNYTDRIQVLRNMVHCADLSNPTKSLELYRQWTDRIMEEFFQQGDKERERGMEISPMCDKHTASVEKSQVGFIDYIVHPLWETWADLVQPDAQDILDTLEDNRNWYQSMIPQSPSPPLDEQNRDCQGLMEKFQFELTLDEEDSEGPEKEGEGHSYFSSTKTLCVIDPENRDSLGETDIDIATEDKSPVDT

NCCC[C@@H](CC(=O)N[C@@H]1CCCC[C@H]1C(=O)N[C@H](CC(=O)N[C@@H](CCC(=O)O)CC(=O)O)Cc1c[nH]c2ccccc12)NC(=O)C[C@H](CO)NC(=O)[C@@H]1CNCC[C@H]1N
inactive: [1] | [2] > 46 µM | [3] | [4]

From PubChem BioAssay (NCATS)
